Only some compounds are listed: those with a hit (about 2.3% of all), similar ones and a draw of the others.
Tau fluor counter: counter-screen for tau fibril formation inhibitors. hit rate 0.93% among 280,000. AID 1463. Potency, µM (doses to about 57.7 µM). tau K18 P301L Alexa594 fluorescence, heparin fibrillization; also: nearly all actives have a fitted effect of over 55% in size
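Human tau K18 P301L (15 uM unlabeled, 0.24 uM Alexa 594-labeled) in 100 mM sodium acetate pH 7 with 20 uM heparin, 6 hr at 37 C. ThT 30 uM added, 1 hr ambient; Alexa 594 FP and total fluorescence read at 555/632 nm.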
USP1-UAF1 inh: USP1/UAF1 (human) deubiquitinase inhibition | recombinant USP1/UAF1, Ub-Rhodamine cleavage fluorescence | hit rate 0.23% among 390,000 | O94782 | AID 743255 | Potency, µM (series often up to 57.1 µM), actives largely listed as inhibitors; also: nearly all actives have a fitted effect of over 60% in size
Target sequence (O94782 whole entry, looked up): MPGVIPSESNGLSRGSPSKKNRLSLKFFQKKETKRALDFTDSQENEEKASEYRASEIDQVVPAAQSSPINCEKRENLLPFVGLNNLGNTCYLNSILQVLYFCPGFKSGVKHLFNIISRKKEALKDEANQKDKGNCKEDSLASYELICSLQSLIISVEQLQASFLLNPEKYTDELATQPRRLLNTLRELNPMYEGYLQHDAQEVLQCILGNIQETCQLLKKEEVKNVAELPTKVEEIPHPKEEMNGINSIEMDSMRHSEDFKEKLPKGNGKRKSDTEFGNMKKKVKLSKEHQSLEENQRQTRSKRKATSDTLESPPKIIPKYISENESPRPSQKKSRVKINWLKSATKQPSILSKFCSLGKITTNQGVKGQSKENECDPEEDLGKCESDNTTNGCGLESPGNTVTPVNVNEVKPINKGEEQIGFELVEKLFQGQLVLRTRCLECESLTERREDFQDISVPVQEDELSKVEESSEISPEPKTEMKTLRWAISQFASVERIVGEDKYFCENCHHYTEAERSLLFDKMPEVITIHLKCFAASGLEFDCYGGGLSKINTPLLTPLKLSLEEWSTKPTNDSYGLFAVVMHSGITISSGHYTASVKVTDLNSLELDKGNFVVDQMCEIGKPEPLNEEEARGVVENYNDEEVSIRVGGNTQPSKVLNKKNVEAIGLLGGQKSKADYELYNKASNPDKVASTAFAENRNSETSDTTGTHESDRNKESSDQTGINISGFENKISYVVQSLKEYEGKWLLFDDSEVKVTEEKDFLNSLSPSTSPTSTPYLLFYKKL
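USP1/UAF1 complex at 1 nM was preincubated with compound for 15 min at room temperature, then Ub-Rho substrate (150nM final) was added. Fluorescence (480/540 nm) was read kinetically, 6 reads every 60 seconds.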
Tau ThT inhib: tau fibrillization inhibition (ThT binding) | P10636 | Potency, µM (highest dose often 57.4 µM), most hits filed as inhibitors | recombinant tau K18 P301L (four-repeat tau fragment), heparin-induced fibrillization, ThT fluorescence | hit rate 2.1% among 270,000; also: nearly all actives have a fitted effect of over 55% in size
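K18 P301L tau (15 uM + 0.24 uM Alexa 594-tagged), heparin 20 uM, NaOAc pH 7, 6 h 37 C; ThT 30 uM, 1 h RT, ex 450/em 510 nm.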
FBPA coupling cs: counter-screen for Giardia aldolase inhibitors: coupling enzyme system; coupling enzyme system counterscreen, AmpLite Red fluorescence; activity change, negative = inhibition, % at 58.2 µM, hits read low; AID 2472; hit rate 0.67% among 290,000; in the data active = activity change below about -30%
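First, compound is pin-transferred into glyceraldehyde-3-phosphate coupling-enzyme reagent at 57.5 uM final and held 10 min at RT. Next, substrate, coupling system and AmpLite Red are added. After 20 min RT, fluorescence (525/598 nm) is read.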
Tau fibril FP: inhibitors of human tau fibril formation; hit rate 0.39% among 280,000; Potency, µM (doses to about 57.7 µM), usual class: inhibitors; AID 1468; K18 P301L tau heparin fibrillization, Alexa594 FP, 6 h; also: nearly all actives have a fitted effect of over 55% in size
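Read-out: fluorescence polarization of Alexa 594-labeled tau (0.24 uM), 555 nm excitation, 632 nm emission. Mixtures held 15 uM unlabeled K18 P301L, compound and 20 uM heparin, pH 7 acetate buffer, incubated 6 hr at 37 C.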
A number is an active result; ! = a repeat was not active; [ ] = another dose, or the depositor's remark. Unless noted, calls follow the shape of the dose curve; as a rule, active = well fitted curve in the direction sought with a large enough effect; inconclusive = small, poorly fitted or top-dose-only effect, or another doubt; inactive = no such curve, though single readings can be large; an effect the other way counts as inactive or inconclusive.

Screening COC(=O)c1ccccc1NC(=O)N1CCC(N2CCN(Cc3ccc(F)cc3)C(=O)C2=O)CC1 returned Tau fluor counter inactive, USP1-UAF1 inh inactive, Tau ThT inhib inactive and Tau fibril FP inactive.
For CN(C)S(=O)(=O)c1ccc(NC(=O)Cc2ccc(S(=O)(=O)N3CCOCC3)s2)cc1 the results were Tau fluor counter inactive, USP1-UAF1 inh inactive, Tau ThT inhib inactive, FBPA coupling cs inactive and Tau fibril FP inactive.
COc1cccc(-c2nc(SCC(=O)NCC3CCCO3)c(-c3ccc(Cl)cc3)[nH]2)c1 (configuration not stated) was read as Tau fluor counter 12.6µM[quencher], USP1-UAF1 inh inactive, Tau ThT inhib inconclusive and Tau fibril FP inactive.
COc1ccc(NS(=O)(=O)c2ccc3[nH]c4c(c3c2)CCCC4)cc1Cl was read as Tau fluor counter 8.9µM[quencher], USP1-UAF1 inh inactive, Tau ThT inhib inactive and Tau fibril FP inactive.
For O=C(COc1ccc([N+](=O)[O-])cc1)N/N=C/c1cc([N+](=O)[O-])ccc1N1CCOCC1 the results were Tau fluor counter inactive, USP1-UAF1 inh inactive, Tau ThT inhib 4µM, FBPA coupling cs inactive and Tau fibril FP inactive.
For CC(C)(C)c1ccc(S(=O)(=O)c2cn(CC(=O)Nc3ccccc3)c3ccccc3c2=O)cc1 the results were Tau fluor counter inactive, USP1-UAF1 inh inactive, Tau ThT inhib inactive and Tau fibril FP inconclusive.
`O=C(C=Cc1ccccc1)c1cc(Br)ccc1O` gave USP1-UAF1 inh inactive.
CCSc1nc(-c2ccc(Cl)cc2)nc2c1Cc1c(CO)cnc(C)c1O2 was read as Tau fluor counter inactive, USP1-UAF1 inh inactive, Tau ThT inhib inactive and Tau fibril FP inactive.
`COc1ccc(/C=C/C(=O)c2cc3cccc(OC)c3oc2=O)cc1` gave Tau fluor counter inactive, USP1-UAF1 inh inconclusive, Tau ThT inhib 7.08µM, FBPA coupling cs inactive and Tau fibril FP inactive.
Screening COc1ccc(C(=O)N/N=C/c2cc3ccccc3[nH]c2=S)cc1 returned Tau fluor counter inconclusive, USP1-UAF1 inh inactive, Tau ThT inhib 4µM, FBPA coupling cs inactive and Tau fibril FP inactive.
For COc1ccc(C2C(C(C)=O)=C(C)N=c3s/c(=C\c4cc(C)n(C)c4C)c(=O)n32)c(OC)c1 (configuration not stated) the results were Tau fluor counter inconclusive, USP1-UAF1 inh 17.8µM, Tau ThT inhib inconclusive, FBPA coupling cs inactive and Tau fibril FP inactive.
For CC1=NN(c2nc(-c3ccc(Cl)cc3)cs2)C(=O)C1 the results were Tau fluor counter inconclusive, USP1-UAF1 inh inactive, Tau ThT inhib 11µM, FBPA coupling cs inactive and Tau fibril FP inactive.
For COc1cc(C2NC(=O)c3c(sc4c3CCN(C)C4)N2)ccc1OC(=O)c1ccccc1 (configuration not stated) the results were Tau fluor counter inactive, USP1-UAF1 inh inconclusive, Tau ThT inhib 13µM and Tau fibril FP inactive.
Screening Cc1cc(=O)cc2oc3cc(N)c(-c4c(C)cc(O)cc4O)c(C)c3nc1-2 returned Tau fluor counter inconclusive, Tau ThT inhib 14µM, FBPA coupling cs -30 and Tau fibril FP 22µM.
Screening O=[N+]([O-])c1ccc(N/N=C/c2ccccc2)c(F)c1 returned Tau fluor counter inconclusive, USP1-UAF1 inh inactive, Tau ThT inhib 7.08µM, FBPA coupling cs inactive and Tau fibril FP inactive.
Cc1cccn2c3c(c(=O)nc12)C(c1ccc(F)cc1)CC(=O)N3 (configuration not stated) was read as Tau fluor counter inactive, USP1-UAF1 inh inactive, Tau ThT inhib inactive and Tau fibril FP inactive.
COc1ccc(NC(=O)c2c(NCc3ccc(N(C)C)cc3)sc3c2CCC3)cc1 was read as Tau fluor counter inconclusive, USP1-UAF1 inh inactive, Tau ThT inhib 16µM and Tau fibril FP inactive.
Cc1ccc(/C=C/C(=O)c2cc(Br)ccc2OC(=O)c2ccco2)cc1 was read as Tau fluor counter inactive, USP1-UAF1 inh inactive, Tau ThT inhib inconclusive, FBPA coupling cs inactive and Tau fibril FP inactive.
For COCc1[nH]nc2c1C(c1c(F)cccc1Cl)C(C#N)=C(N)O2 (configuration not stated) the results were Tau fluor counter inactive, USP1-UAF1 inh inactive, Tau ThT inhib inactive, FBPA coupling cs -39 and Tau fibril FP inactive.
For CCOc1ccc(C(=O)NCc2nc(-c3ccc(Cl)cc3)no2)cc1OCC the results were Tau fluor counter inactive, USP1-UAF1 inh inactive, Tau ThT inhib inactive and Tau fibril FP inconclusive.
For COC/C=C/C1=CC2=CC(=O)C(C)(OC(=O)c3cnc4ccccc4n3)C(=O)C2=CN1CCOC (configuration not stated) the results were Tau fluor counter inactive[11.6 µM], USP1-UAF1 inh inconclusive, Tau ThT inhib inactive[11.5 µM], FBPA coupling cs inactive and Tau fibril FP inactive[11.6 µM].
Screening Cc1cccc(-c2nc(SCC(=O)Nc3ccc4c(c3)OCCO4)c(-c3ccccc3)[nH]2)c1 returned Tau fluor counter 8.9µM[quencher], USP1-UAF1 inh inconclusive, Tau ThT inhib inactive and Tau fibril FP inactive.
For COC(=O)NC1C=CCCC1C(C)=O (configuration not stated) the results were Tau fluor counter inactive, Tau ThT inhib inactive, FBPA coupling cs inactive and Tau fibril FP inconclusive.
Screening CCN(CC)C(=O)c1ccc(Oc2ccc([N+](=O)[O-])cc2Cl)cc1 returned Tau fluor counter inactive, USP1-UAF1 inh inactive, Tau ThT inhib inactive, FBPA coupling cs inactive and Tau fibril FP inactive.
For O=S(=O)(c1ccc2nc(Nc3cccc(F)c3)ccc2c1)N1CCCC1 the results were Tau fluor counter inconclusive, USP1-UAF1 inh inactive, Tau ThT inhib inconclusive and Tau fibril FP inconclusive.
For CC1(OC(=O)C2CCCC2)C(=O)C=C2C=C(c3ccsc3)N(CCc3c[nH]c4ccccc34)C=C2C1=O (configuration not stated) the results were Tau fluor counter inactive[11.6 µM], USP1-UAF1 inh inactive, Tau ThT inhib 4.47µM!, FBPA coupling cs inactive and Tau fibril FP inconclusive.
Cc1ccc(Nc2nc3ccccc3s2)c(C)c1 was read as Tau fluor counter inactive, USP1-UAF1 inh inactive, Tau ThT inhib inactive, FBPA coupling cs inactive and Tau fibril FP inactive.
For CN(C)/N=C/C=C1\CCC/C(=C/c2cccs2)C1=O the results were Tau fluor counter inactive, USP1-UAF1 inh inactive, Tau ThT inhib 0.63µM, FBPA coupling cs inactive and Tau fibril FP inactive.
For CCOC(=O)/C(=N/Nc1ccccc1)c1csc(Nc2ccccc2)n1 the results were Tau fluor counter 7.1µM[quencher], USP1-UAF1 inh inactive, Tau ThT inhib inconclusive, FBPA coupling cs inactive and Tau fibril FP inconclusive.
For O=C(O[C@@H]1OC2COC(=O)c3cc(O)c(O)c(O)c3-c3c(cc(O)c(O)c3O)C(=O)O[C@@H]([C@H]1O)[C@@H]2O)c1cc(O)c(O)c(O)c1 the results were Tau fluor counter 13µM[quencher], USP1-UAF1 inh inconclusive, Tau ThT inhib 7.9µM, FBPA coupling cs inactive and Tau fibril FP inconclusive.
For O=C(Nc1ccc(Cl)cc1)Nc1ccc2c(c1)N1CCN=C1S2 the results were Tau fluor counter 14µM[quencher], USP1-UAF1 inh inactive, Tau ThT inhib inactive, FBPA coupling cs inactive and Tau fibril FP inactive.
`O=C(CSc1nc2ccccc2[nH]1)Nc1ccc2c(c1)OCCO2` gave Tau fluor counter inactive, USP1-UAF1 inh inactive, Tau ThT inhib inconclusive, FBPA coupling cs inactive and Tau fibril FP inactive.
For Cc1ccc(S(=O)(=O)N2CN(Cc3ccco3)c3nc4ccccc4nc32)cc1 the results were Tau fluor counter inactive, USP1-UAF1 inh inactive, Tau ThT inhib inactive, FBPA coupling cs inactive and Tau fibril FP inactive.

From PubChem
